{"source": "PubChem BioAssay (NCATS)", "key": {"[1]": {"target": "Glutathione peroxidase 1 (Homo sapiens) (UniProt P07203)", "sequence (P07203 whole entry, looked up)": "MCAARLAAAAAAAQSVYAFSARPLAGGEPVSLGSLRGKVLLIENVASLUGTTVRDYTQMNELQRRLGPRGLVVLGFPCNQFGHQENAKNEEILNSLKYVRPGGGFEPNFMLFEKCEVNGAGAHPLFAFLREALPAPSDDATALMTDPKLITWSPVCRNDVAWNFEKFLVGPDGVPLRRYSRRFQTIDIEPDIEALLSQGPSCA", "assay": "Primary qHTS Assay for Inhibitors of Recombinant Selenoprotein Glutathione Peroxidase 1 (GPX1) (AID 1845191); also: nearly all actives have a fitted effect of over 65% in size", "how_it_was_run": "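GPX1 10 nM, GR 100 nM, GSH 1 mM, NADPH 0.5 mM, CHP 0.5 mM (final). 30-min cpd preincubation, RT. Ex340/Em450 read t=0, t=15 min.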"}, "[2]": {"target": "Phospholipid hydroperoxide glutathione peroxidase GPX4 (Homo sapiens) (UniProt P36969)", "sequence (P36969 whole entry, looked up)": "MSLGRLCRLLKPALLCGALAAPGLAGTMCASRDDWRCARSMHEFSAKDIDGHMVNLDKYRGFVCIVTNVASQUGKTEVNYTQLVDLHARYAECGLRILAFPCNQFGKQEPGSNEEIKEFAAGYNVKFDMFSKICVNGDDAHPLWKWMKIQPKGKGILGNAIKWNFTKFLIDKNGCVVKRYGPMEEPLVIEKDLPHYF", "assay": "Primary qHTS Assay for Inhibitors of Recombinant Selenoprotein Glutathione Peroxidase 4 (GPX4) (AID 1845192); also: nearly all actives have a fitted effect of over 65% in size; also: potency is read from the fitted curve at half-maximal effect", "how_it_was_run": "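qHTS, GR-coupled: GPX4 200 nM + cpd 30 min RT → GSH 1 mM, NADPH 0.5 mM, GR 100 nM → CHP 0.5 mM start; fluor 340/450 at t0 and t15 min; no-enzyme wells as control.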"}, "[3]": {"target": "Luciferin 4-monooxygenase (Photinus pyralis) (UniProt P08659)", "assay": "Primary firefly luciferase (FLuc) qHTS assay for identification of artifact compounds. (AID 1845220); also: nearly all actives have a fitted effect of over 60% in size; also: potency is read from the fitted curve at half-maximal effect", "how_it_was_run": "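qHTS, 15 min compound preincubation with substrate (10 uM luciferin, 10 uM ATP) at RT, then 10 nM FLuc; 5 min; luminescence; % inhibition vs no-enzyme/DMSO controls, 4-parameter Hill fit.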"}, "[4]": {"assay": "Primary fluorescence-based thiol-reactive (MSTI) qHTS assay for identification of artifact compounds. (AID 1845221);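 also: series mostly up to about 54 µM; thiol-reactive compounds lower the probe fluorescence signal; nearly all actives have a fitted effect of over 65% in size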", "how_it_was_run": "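First, 4 uM MSTI in 2% DMSO/PBS pH 7.4 was dispensed; next, compounds were added; then plates sat 1 h at room temperature without light. Finally, emission at 598 nm was recorded.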"}, "[5]": {"tested_on": "Nanoluciferase (engineered Oplophorus gracilirostris luciferase)", "assay": "Primary Nanoluciferase (NLuc) qHTS assay for identification of artifact compounds. (AID 1845222); also: series mostly up to about 54 µM", "how_it_was_run": "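Luminescence read-out of secreted NLuc in S16 cell conditioned medium (1:55); compounds tested with 15 min RT preincubation, then Nano-Glo substrate 1:100, 5 min. % inhibition vs no-enzyme and DMSO controls, 4-parameter Hill fit.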"}, "[6]": {"assay": "Primary redox qHTS assay for identification of artifact compounds. (AID 1845223)", "how_it_was_run": "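Redox-cycling detection via DTT (250 uM final) oxidation coupled to Amplex Red (25 uM)/HRP (250 mU/mL) in HBSS. 15 min preincubation plus 30 min after DTT, room temperature. Ex/Em 525/598 nm; 4-parameter Hill fit against DMSO and 10 uM DA3003.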"}}, "note": "A number with no mark means an inactive call. Inconclusive results are not listed. Where a call stands in place of a potency, no number is given. Calls of active or inactive are those of the source. Calls follow the shape of the dose curve; as a rule, active = well fitted curve in the direction sought with a large enough effect; inconclusive = small, poorly fitted or top-dose-only effect, or another doubt; inactive = no such curve, though single readings can be large; an effect the other way counts as inactive or inconclusive."}
{"smiles": "O=C([C@@H]1CCCN(c2ccc3[nH]c(C4(n5cc(Cl)cn5)CC4)nc3n2)C1)N1CCCC1", "values": [{"measurement": "Potency", "setting": "[1]", "result": "inactive"}, {"measurement": "Potency", "setting": "[2]", "result": "25.5 µM (active)"}, {"measurement": "Potency", "setting": "[3]", "result": "inactive"}, {"measurement": "Potency", "setting": "[4]", "result": "inactive"}, {"measurement": "Potency", "setting": "[5]", "result": "inactive"}, {"measurement": "Potency", "setting": "[6]", "result": "inactive"}]}
{"smiles": "FC(F)(F)c1ccccc1-c1cc(C(F)(F)F)c2nc(C3=NOC4(CCCCC4)C3)[nH]c2c1", "values": [{"measurement": "Potency", "setting": "[1]", "result": "inactive"}, {"measurement": "Potency", "setting": "[2]", "result": "inactive"}, {"measurement": "Potency", "setting": "[3]", "result": "inactive"}, {"measurement": "Potency", "setting": "[4]", "result": "inactive"}, {"measurement": "Potency", "setting": "[5]", "result": "inactive"}, {"measurement": "Potency", "setting": "[6]", "result": "inactive"}]}
{"smiles": "Cc1ccc(-c2cn3c4c(sc3n2)CCCC4)cc1", "values": [{"measurement": "Potency", "setting": "[1]", "result": "inactive"}, {"measurement": "Potency", "setting": "[2]", "result": "inactive"}, {"measurement": "Potency", "setting": "[3]", "result": "0.19 µM (active)"}, {"measurement": "Potency", "setting": "[4]", "result": "inactive"}, {"measurement": "Potency", "setting": "[5]", "result": "inactive"}, {"measurement": "Potency", "setting": "[6]", "result": "inactive"}]}
{"smiles": "CN(C)CCOc1cc(NS(=O)(=O)c2c(Cl)cc(C(F)(F)F)cc2Cl)ccc1Cl", "values": [{"measurement": "Potency", "setting": "[1]", "result": "inactive"}, {"measurement": "Potency", "setting": "[2]", "result": "inactive"}, {"measurement": "Potency", "setting": "[3]", "result": "inactive"}, {"measurement": "Potency", "setting": "[4]", "result": "inactive"}, {"measurement": "Potency", "setting": "[5]", "result": "inactive"}, {"measurement": "Potency", "setting": "[6]", "result": "inactive"}]}
{"smiles": "C=C1C(=O)O[C@@H]2C[C@H](C)[C@@H]3CC(=O)C(C)=C3C[C@H]12", "values": [{"measurement": "Potency", "setting": "[1]", "result": "inactive"}, {"measurement": "Potency", "setting": "[2]", "result": "inactive"}, {"measurement": "Potency", "setting": "[3]", "result": "inactive"}, {"measurement": "Potency", "setting": "[4]", "result": "inactive"}, {"measurement": "Potency", "setting": "[5]", "result": "inactive"}, {"measurement": "Potency", "setting": "[6]", "result": "inactive"}]}
{"smiles": "Nc1nccc(-c2c(-c3ccc(F)cc3)ncn2C2CCCCC2)n1", "values": [{"measurement": "Potency", "setting": "[1]", "result": "inactive"}, {"measurement": "Potency", "setting": "[2]", "result": "inactive"}, {"measurement": "Potency", "setting": "[3]", "result": "inactive"}, {"measurement": "Potency", "setting": "[4]", "result": "inactive"}, {"measurement": "Potency", "setting": "[5]", "result": "inactive"}, {"measurement": "Potency", "setting": "[6]", "result": "inactive"}]}
{"smiles": "COc1ccncc1C(=O)NC(=O)Nc1ccc(-c2ccccc2)c(C(F)(F)F)c1", "values": [{"measurement": "Potency", "setting": "[1]", "result": "inactive"}, {"measurement": "Potency", "setting": "[2]", "result": "inactive"}, {"measurement": "Potency", "setting": "[3]", "result": "inactive"}, {"measurement": "Potency", "setting": "[4]", "result": "inactive"}, {"measurement": "Potency", "setting": "[5]", "result": "inactive"}, {"measurement": "Potency", "setting": "[6]", "result": "inactive"}]}
{"smiles": "Cc1cc(NC(=O)NCCN2CCC(O)(Cc3ccccc3)CC2)c2ccccc2n1", "values": [{"measurement": "Potency", "setting": "[1]", "result": "inactive"}, {"measurement": "Potency", "setting": "[2]", "result": "inactive"}, {"measurement": "Potency", "setting": "[3]", "result": "inactive"}, {"measurement": "Potency", "setting": "[4]", "result": "inactive"}, {"measurement": "Potency", "setting": "[5]", "result": "inactive"}, {"measurement": "Potency", "setting": "[6]", "result": "inactive"}]}
{"smiles": "CCN(Cc1cc(Nc2nc(C)cn3c(-c4cn[nH]c4)cnc23)sn1)C(C)(C)CO", "values": [{"measurement": "Potency", "setting": "[1]", "result": "inactive"}, {"measurement": "Potency", "setting": "[2]", "result": "inactive"}, {"measurement": "Potency", "setting": "[3]", "result": "inactive"}, {"measurement": "Potency", "setting": "[4]", "result": "inactive"}, {"measurement": "Potency", "setting": "[5]", "result": "inactive"}, {"measurement": "Potency", "setting": "[6]", "result": "inactive"}]}
{"smiles": "CCC(C)CNCC(=O)N1CCc2sccc2C1COc1cccc(C)c1", "note": "(configuration not stated)", "values": [{"measurement": "Potency", "setting": "[1]", "result": "inactive"}, {"measurement": "Potency", "setting": "[2]", "result": "inactive"}, {"measurement": "Potency", "setting": "[3]", "result": "inactive"}, {"measurement": "Potency", "setting": "[4]", "result": "inactive"}, {"measurement": "Potency", "setting": "[5]", "result": "inactive"}, {"measurement": "Potency", "setting": "[6]", "result": "inactive"}]}
{"smiles": "COc1ccccc1N1CCN(CC[C@@](C)(C(=O)C2CCCCC2)c2ccccc2)CC1", "values": [{"measurement": "Potency", "setting": "[1]", "result": "inactive"}, {"measurement": "Potency", "setting": "[2]", "result": "inactive"}, {"measurement": "Potency", "setting": "[3]", "result": "inactive"}, {"measurement": "Potency", "setting": "[4]", "result": "inactive"}, {"measurement": "Potency", "setting": "[5]", "result": "inactive"}, {"measurement": "Potency", "setting": "[6]", "result": "inactive"}]}
{"smiles": "COC(=O)C1=CO[C@@H](O[C@@H]2O[C@H](CO)[C@@H](O)[C@H](O)[C@H]2O)[C@H]2[C@@H]1C=C[C@]21C=C([C@H](C)OC(=O)/C=C/c2ccc(O)cc2)C(=O)O1", "values": [{"measurement": "Potency", "setting": "[1]", "result": "inactive"}, {"measurement": "Potency", "setting": "[2]", "result": "inactive"}, {"measurement": "Potency", "setting": "[3]", "result": "inactive"}, {"measurement": "Potency", "setting": "[4]", "result": "inactive"}, {"measurement": "Potency", "setting": "[5]", "result": "inactive"}, {"measurement": "Potency", "setting": "[6]", "result": "inactive"}]}
